According to PubChem BioAssay AID1159580 (chemical genetic matrix, 2015):
Several values for one entry are separate records, joined by “and”; a condition that tells them apart may be missing. Identical values can stand only once. About 2,000 (36%) of roughly 5,500 compounds were called active. Roughly 18% stayed inconclusive and do not appear here. Rule as the data show it: active = normalized growth mostly below about 0.91 (no sharp cut-off); inconclusive = no clear call, values can overlap the other calls; inactive = mostly above about 0.92. This is one part of the list.

Test: chemical genetic growth profiling, strain panel (AID 1159580);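 also: tested at 20 µM; growth read once vehicle control cultures reached saturation at 30 °C; 1 = growth at the plate median or of vehicle wells; lower values mean less growth of the strain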
Details: S. cerevisiae deletion strains, growth OD

Measured: normalized growth

NC(=O)c1ccc([N+](=O)[O-])cc1Cl
inactive: locus YAL013W, strain DEP1, stronger effect = lower value 0.983 | locus YAL021C, strain ccr4, stronger effect = lower value 0.97 | locus YAL026C, strain drs2, stronger effect = lower value 0.968 | locus YAL030W, strain snc1, stronger effect = lower value 0.997 | locus YBL061C, strain skt5, stronger effect = lower value 0.983 | locus YBR009C, strain hhf1, stronger effect = lower value 0.953 | locus YBR021W, strain FUR4, stronger effect = lower value 1.02 | locus YBR023C, strain chs3, stronger effect = lower value 0.985 | locus YBR171W, strain sec66, stronger effect = lower value 0.981 | locus YBR229C, strain ROT2, stronger effect = lower value 0.95 | locus YBR231C, strain swc5, stronger effect = lower value 1.01 | locus YBR279W, strain paf1, stronger effect = lower value 0.988 | locus YCL011C, strain gbp2, stronger effect = lower value 0.929 | locus YCL016C, strain dcc1, stronger effect = lower value 0.951 | locus YCL029C, strain bik1, stronger effect = lower value 0.977 | locus YCL069W, strain vba3, stronger effect = lower value 0.984 | locus YCR088W, strain abp1, stronger effect = lower value 0.994 | locus YDL005C, strain med2, stronger effect = lower value 0.985 | locus YDL035C, strain GPR1, stronger effect = lower value 0.98 | locus YDL040C, strain nat1, stronger effect = lower value 0.992 | locus YDL074C, strain BRE1, stronger effect = lower value 0.956 | locus YDL101C, strain DUN1, stronger effect = lower value 0.943 | locus YDL134C, strain PPH21, stronger effect = lower value 0.982 | locus YDL185W, strain tfp1, stronger effect = lower value 0.981 | locus YDL192W, strain arf1, stronger effect = lower value 0.982 | locus YDR001C, strain nth1, stronger effect = lower value 0.965 | locus YDR069C, strain doa4, stronger effect = lower value 0.971 | locus YDR101C, strain arx1, stronger effect = lower value 0.991 | locus YDR137W, strain rgp1, stronger effect = lower value 0.929 | locus YDR150W, strain NUM1, stronger effect = lower value 0.965 | locus YDR159W, strain sac3, stronger effect = lower value 0.931 | locus YDR162C, strain NBP2, stronger effect = lower value 0.945 | locus YDR195W, strain ref2 1.02 | locus YDR297W, strain sur2, stronger effect = lower value 0.978 | locus YDR318W, strain mcm21, stronger effect = lower value 0.995 | locus YDR334W, strain swr1, stronger effect = lower value 0.979 | locus YDR335W, strain msn5, stronger effect = lower value 0.981 | locus YDR388W, stronger effect = lower value 0.984 | locus YDR392W, strain spt3, stronger effect = lower value 0.942 | locus YDR502C, strain sam2, stronger effect = lower value 0.973 | locus YEL003W, strain gim4, stronger effect = lower value 1.01 | locus YEL037C, strain rad23, stronger effect = lower value 0.983 | locus YEL061C, strain CIN8 (second series), stronger effect = lower value 0.979 | locus YEL061C, strain CIN8, stronger effect = lower value 0.976 | locus YER015W, strain faa2, stronger effect = lower value 0.988 | locus YER016W, strain bim1, stronger effect = lower value 0.969 | locus YER110C, stronger effect = lower value 0.978 | locus YER111C, strain swi4, stronger effect = lower value 0.988 | locus YER155C, strain BEM2 (second series), stronger effect = lower value 1.05 | locus YER155C, strain BEM2, stronger effect = lower value 0.984 | locus YER167W, strain BCK2, stronger effect = lower value 0.978 | locus YFR010W, strain ubp6, stronger effect = lower value 0.975 | locus YGL078C, strain dbp3, stronger effect = lower value 0.965 | locus YGL086W, strain mad1, stronger effect = lower value 0.998 | locus YGL167C, strain pmr1, stronger effect = lower value 0.978 | locus YGL173C, strain kem1, stronger effect = lower value 0.99 | locus YGL227W, strain vid30, stronger effect = lower value 0.991 | locus YGL240W, strain doc1, stronger effect = lower value 0.995 | locus YGL248W, strain PDE1, stronger effect = lower value 0.973 | locus YGL253W, strain hxk2, stronger effect = lower value 0.971 | locus YGR078C, strain PAC10, stronger effect = lower value 0.979 | locus YGR135W, strain pre9, stronger effect = lower value 0.971 | locus YGR229C, strain SMI1, stronger effect = lower value 0.974 | locus YGR252W, strain gcn5, stronger effect = lower value 1 | locus YHR013C, strain ard1, stronger effect = lower value 0.936 | locus YHR027C, strain rpn1, stronger effect = lower value 0.968 | locus YHR030C, strain SLT2, stronger effect = lower value 0.985 and 0.977 | locus YHR079C, strain IRE1 (second series), stronger effect = lower value 0.977 | locus YHR079C, strain IRE1, stronger effect = lower value 0.974 | locus YHR094C, strain hxt1, stronger effect = lower value 0.989 | locus YHR129C, strain ARP1, stronger effect = lower value 0.997 | locus YHR142W, strain chs7, stronger effect = lower value 0.982 | locus YHR200W, strain rpn10, stronger effect = lower value 0.981 | locus YIL066C, strain RNR3, stronger effect = lower value 0.976 | locus YIL073C, strain SPO22, stronger effect = lower value 0.95 | locus YIL125W, strain kgd1, stronger effect = lower value 0.989 | locus YIR030C, strain dcg1, stronger effect = lower value 0.972 | locus YJL092W, strain hpr5, stronger effect = lower value 0.988 | locus YJL095W, strain BCK1 (second series), stronger effect = lower value 0.969 | locus YJL095W, strain BCK1, stronger effect = lower value 0.995 and 0.957 | locus YJL115W, strain asf1, stronger effect = lower value 0.986 | locus YJL129C, strain trk1, stronger effect = lower value 1.02 | locus YJL134W, strain LCB3, stronger effect = lower value 0.975 | locus YJL154C, strain vps35, stronger effect = lower value 0.98 | locus YJL164C, strain tpk1, stronger effect = lower value 0.933 | locus YJL166W, strain qcr8, stronger effect = lower value 1.01 | locus YJL168C, strain set2, stronger effect = lower value 0.982 | locus YJL187C, strain SWE1 (second series), stronger effect = lower value 0.972 | locus YJR043C, strain POL32, stronger effect = lower value 0.993 | locus YJR066W, strain TOR1, stronger effect = lower value 0.944 | locus YJR075W, strain HOC1, stronger effect = lower value 0.969
